Measurements reported in PubChem BioAssay (EPA / NIEHS).
Where “and” joins values, the source holds several entries; their conditions need not be identical. Equal entries are not always repeated. Calls of active or inactive are those of the source. How the source made its calls: active means hit-call score of the fitted dose curve at least 0.9, where 1 is the maximum; inactive means score below 0.9.

Test: CCTE_Shafer_MEA_dev_interburst_interval_mean: CCTE's Neural Network Formation Assay for Mean Interburst Interval, Shafer Lab (AID 2284046)
Procedure: CCTE_Shafer_MEA_dev assay is conducted using Axion Biosystems 48 well microelectrode array (MEA) plates and Maestro recording system. Each well of the MEA plate contains a grid of 16 microelectrodes embedded in the culture surface. Electrically active cells, such as neurons, can be cultured over the electrodes, and electrical activity in these cells can be recorded extracellularly. The spontaneous firing of neurons is captured from each electrode on a microsecond timescale providing both temporally and spatially precise data. […] The CCTE_Shafer_MEA_dev assay uses primary cultures of rat cortical neurons. Recordings are made on days post-plating 5, 7, 9 and 12. As these cultures mature over time, neural networks develop functional activity and form cohesive networks in which electrical activity can be highly coordinated. CCTE_Shafer_MEA_dev_interburst_interval_mean is 1 of 19 assay components of the CCTE_Shafer_MEA_dev assay. It measures the average time interval between consecutive single-electrode bursts (temporally-clustered groups of action potential firing) during a recording in a microelectrode array (MEA) using Axion Biosystems Maestro 768 channel amplifier with the AxIS adaptive spike detector. The mean inter-burst interval is averaged across the actively bursting electrodes to report a well-mean value. To collapse across multiple recordings made on days post-plating 5, 7, 9 and 12, the trapezoidal area-under-the-curve of the component is calculated.Data from the assay component CCTE_Shafer_MEA_dev_interburst_interval_mean was analyzed into 1 assay endpoint. This assay endpoint, CCTE_Shafer_MEA_dev_interburst_interval_mean, was analyzed in the negative analysis fitting direction relative to DMSO as the negative control and baseline of activity. Using a type of functional reporter, gain or loss-of-signal activity can be used to understand electrical activity.
On the day prior to culture, each well was coated thoroughly with 150 uL of 0.05% polyethyleneimine (PEI, Sigma Cat P3143) in 50 mM HEPES (Sigma Cat H7523) at a pH of 8. The plate was incubated at 37C for one hour. PEI was rinsed out with 500 uL of sterile water three times. Plates were stored at 4C until the day of culture. This culture was plated at a seeding density of 1.5 x 10^5 cells/well on a 48-well MEA plate, prepared as described above. Cells were administered via a 25 uL media/laminin ([…]; Sigma Cat L2020-1MG) drop directly onto the microelectrode array, as adding the cells with the laminin results in better attachment than pre-coating with laminin. After 2 hours, an additional 475 uL of cortical media was added and the cells returned to the incubator. Exposure starts at day 0 of plating and is continued over twelve days of network development until the experiment is terminated. Cells are fed with fresh medium on DIV 5 and 9, following the recordings on those days. The entire volume of media in the well is exchanged and any vehicle or compound treatment is renewed. Complete details are found in OP-NHEERL/ISTD/SBB/TJS/2015-03-r0 (available on request, email shafer.tim@epa.gov). Measurement of the electrical activity is non-invasive, and recordings can be made from the same plate over multiple different days of the culture. In cortical neurons, this allows for the measurement of extracellular action potentials over the period during which networks form in the MEA plate.

| Compound | outcome | AC50 |
| --- | --- | --- |
| FC(F)(F)C(F)(F)C(F)(F)C(F)(F)C(F)(F)C(F)(F)I | inactive |  |
| CCN(CC)C(=S)SSC(=S)N(CC)CC |  | 200 nM (active) and 55.2 nM (active) |
| COc1cc2c(c(OC)c1OC)-c1ccc(OC)c(=O)cc1[C@@H](NC(C)=O)CC2 |  | 15.9 nM (active) |
| c1ccc2c(c1)-c1cccc3c1c-2cc1ccccc13 | inactive |  |
| NNC(=O)c1ccncc1 | inactive |  |
| OCCC(F)(F)C(F)(F)C(F)(F)C(F)(F)F | inactive |  |
| OC(O)(C(F)C(O)(O)C(F)(F)F)C(F)(F)F | inactive |  |
| c1ccc2cc3ccccc3cc2c1 | inactive |  |
| NC(=O)N1c2ccccc2C=Cc2ccccc21 | inactive |  |
| Nc1ccn([C@@H]2O[C@H](CO)[C@@H](O)[C@@H]2O)c(=O)n1 |  | 158 nM (active) and 437 nM (active) |
| CCOc1ccc2[nH]cc(C(=O)NCc3ccccc3)c(=O)c2n1 | inactive |  |
| OC(Cn1cncn1)(Cn1cncn1)c1ccc(F)cc1F | inactive |  |
| CC[C@H](C)C(=O)O[C@H]1C[C@H](O)C=C2C=C[C@H](C)[C@H](CC[C@@H](O)C[C@@H](O)CC(=O)O)[C@H]21 | inactive |  |
| FC(F)(F)COC(OCC(F)(F)F)OCC(F)(F)F | inactive |  |
| Cn1cc[nH]c1=S | inactive |  |
| C[C@]12C=CC(=O)C=C1CC[C@H]1[C@@H]3C[C@@H](O)[C@](O)(C(=O)CO)[C@@]3(C)C[C@H](O)[C@@]12F | inactive |  |
| NCC(F)(F)C(F)(F)C(F)(F)C(F)(F)F | inactive |  |
| CCCC(CCC)C(=O)O | inactive |  |
| O=C(Cl)C(F)(F)C(F)(F)C(F)(F)C(=O)Cl | inactive |  |
